In paper PMC7862700, “An all-to-all approach to the identification of sequence-specific readers for epigenetic DNA modifications on cytosine” one finds binding signal data, which are given here for one sequence.

Holding throughout (test): DAPPL (digital affinity profiling via proximity ligation, sequencing); 10 mM Tris-HCl pH 7.5, 50 mM NaCl, 1 mM DTT, 4% glycerol, room temperature, 30 min; GST-TFs on glutathione beads, 16-mer random dsDNA library, 0.1% formaldehyde crosslink after washing; high values mean tight binding
What all share (conditions): protein: recombinant; tags: N-terminal GST; dsDNA, one strand shown

Assay [1] concerns the target T1, FLI1 (Homo sapiens, UniProt Q01543 1-452).
T1 sequence: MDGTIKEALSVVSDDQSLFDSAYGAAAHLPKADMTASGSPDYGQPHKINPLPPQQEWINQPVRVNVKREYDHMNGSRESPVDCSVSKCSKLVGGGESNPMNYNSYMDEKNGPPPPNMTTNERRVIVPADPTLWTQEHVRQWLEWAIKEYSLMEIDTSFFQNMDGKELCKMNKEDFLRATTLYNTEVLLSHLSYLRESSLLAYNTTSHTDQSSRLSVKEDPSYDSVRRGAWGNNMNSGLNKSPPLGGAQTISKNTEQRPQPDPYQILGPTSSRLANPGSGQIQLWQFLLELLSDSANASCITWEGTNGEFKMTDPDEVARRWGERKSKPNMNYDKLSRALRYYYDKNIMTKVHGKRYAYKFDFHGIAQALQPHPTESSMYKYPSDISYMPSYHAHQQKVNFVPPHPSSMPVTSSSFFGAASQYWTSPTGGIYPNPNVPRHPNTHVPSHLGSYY
A digest of the protocol: (§1)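 Beads coated with glutathione captured GST-fused human transcription factors that had been expressed in yeast, and the factors were then given DNA barcodes and pooled with a tag-only sample. The pools were incubated with 200 nmole of a random double-stranded 16-mer DNA library in Tris/NaCl/DTT/glycerol buffer for 30 min at room temperature, washed, crosslinked with 0.1% formaldehyde and proximity-ligated with BsaI/T4 ligase at 37 °C for 1 h. PCR amplification and Illumina NextSeq500 sequencing came last. Binding signal is each hexamer's read frequency for a factor divided by its frequency for the tag-only sample.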

Assay [2] concerns the target T2, ELK1 (Homo sapiens, UniProt P19419 1-428).
T2 sequence: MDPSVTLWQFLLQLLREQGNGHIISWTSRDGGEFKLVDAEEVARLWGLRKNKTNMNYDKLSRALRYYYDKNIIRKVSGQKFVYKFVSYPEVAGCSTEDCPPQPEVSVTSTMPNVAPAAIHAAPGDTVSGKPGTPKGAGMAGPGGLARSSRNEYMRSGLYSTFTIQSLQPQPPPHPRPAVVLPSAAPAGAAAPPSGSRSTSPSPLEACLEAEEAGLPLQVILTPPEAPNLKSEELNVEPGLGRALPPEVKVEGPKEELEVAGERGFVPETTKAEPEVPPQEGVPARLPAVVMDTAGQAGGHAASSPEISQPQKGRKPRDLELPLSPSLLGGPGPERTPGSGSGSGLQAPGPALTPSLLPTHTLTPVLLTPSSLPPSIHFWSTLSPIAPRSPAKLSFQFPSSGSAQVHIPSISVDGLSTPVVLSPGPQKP
A digest of the protocol:
as §1

Assay [3] deals with T3, GABPA (Homo sapiens, UniProt Q06546 1-454).
T3 sequence: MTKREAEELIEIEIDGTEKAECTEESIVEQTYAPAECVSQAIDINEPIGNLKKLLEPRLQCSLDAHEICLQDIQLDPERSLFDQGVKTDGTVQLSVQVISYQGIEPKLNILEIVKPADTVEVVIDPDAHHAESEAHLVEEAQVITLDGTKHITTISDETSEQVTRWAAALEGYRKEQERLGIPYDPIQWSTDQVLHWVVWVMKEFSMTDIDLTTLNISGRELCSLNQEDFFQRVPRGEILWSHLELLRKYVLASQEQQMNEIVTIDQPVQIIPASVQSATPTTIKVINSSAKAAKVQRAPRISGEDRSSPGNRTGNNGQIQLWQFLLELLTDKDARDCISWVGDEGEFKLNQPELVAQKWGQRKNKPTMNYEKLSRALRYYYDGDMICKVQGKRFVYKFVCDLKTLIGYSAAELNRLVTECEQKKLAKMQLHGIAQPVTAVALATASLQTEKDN
A digest of the protocol:
as §1

Assay [4] has as its target T4, ERG (Homo sapiens, UniProt P11308 1-479).
T4 sequence: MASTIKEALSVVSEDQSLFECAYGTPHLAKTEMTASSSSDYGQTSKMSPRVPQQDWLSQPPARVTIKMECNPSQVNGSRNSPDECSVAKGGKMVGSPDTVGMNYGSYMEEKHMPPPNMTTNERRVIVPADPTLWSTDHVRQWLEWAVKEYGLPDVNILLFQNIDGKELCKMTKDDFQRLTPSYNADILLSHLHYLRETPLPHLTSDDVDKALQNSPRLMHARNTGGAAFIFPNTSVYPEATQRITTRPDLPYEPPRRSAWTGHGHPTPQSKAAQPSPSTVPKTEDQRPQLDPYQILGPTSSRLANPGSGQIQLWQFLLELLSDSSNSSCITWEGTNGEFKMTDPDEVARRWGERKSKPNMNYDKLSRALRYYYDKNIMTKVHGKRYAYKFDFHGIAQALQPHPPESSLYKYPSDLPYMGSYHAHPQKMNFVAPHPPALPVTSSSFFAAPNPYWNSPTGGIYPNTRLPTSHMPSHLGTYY
An outline of the steps: as §1

In assay [5] the target is ELF1 (Homo sapiens, UniProt P32519 1-619). An outline of the steps:
as §1

Assay [6] has as its target T5, EHF (Homo sapiens, UniProt Q9NZC4 1-300).
T5 sequence: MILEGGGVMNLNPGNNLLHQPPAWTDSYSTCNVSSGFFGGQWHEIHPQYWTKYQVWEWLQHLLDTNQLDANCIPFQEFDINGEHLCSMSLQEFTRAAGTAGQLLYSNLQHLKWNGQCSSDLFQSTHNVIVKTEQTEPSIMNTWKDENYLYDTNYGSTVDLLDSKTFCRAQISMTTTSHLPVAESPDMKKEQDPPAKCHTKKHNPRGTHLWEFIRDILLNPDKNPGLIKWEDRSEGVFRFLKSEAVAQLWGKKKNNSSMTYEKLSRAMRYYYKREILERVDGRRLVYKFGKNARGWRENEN
An outline of the steps:
as §1

Assay [7] has as its target SPI1 (Homo sapiens, UniProt P17947 1-270). An outline of the steps: as §1
Assay [8] addresses SPIB (Homo sapiens, UniProt Q01892 1-262). A digest of the protocol:
as §1

Assay [9] deals with T6, ELK3 (Homo sapiens, UniProt P41970 1-407).
T6 sequence: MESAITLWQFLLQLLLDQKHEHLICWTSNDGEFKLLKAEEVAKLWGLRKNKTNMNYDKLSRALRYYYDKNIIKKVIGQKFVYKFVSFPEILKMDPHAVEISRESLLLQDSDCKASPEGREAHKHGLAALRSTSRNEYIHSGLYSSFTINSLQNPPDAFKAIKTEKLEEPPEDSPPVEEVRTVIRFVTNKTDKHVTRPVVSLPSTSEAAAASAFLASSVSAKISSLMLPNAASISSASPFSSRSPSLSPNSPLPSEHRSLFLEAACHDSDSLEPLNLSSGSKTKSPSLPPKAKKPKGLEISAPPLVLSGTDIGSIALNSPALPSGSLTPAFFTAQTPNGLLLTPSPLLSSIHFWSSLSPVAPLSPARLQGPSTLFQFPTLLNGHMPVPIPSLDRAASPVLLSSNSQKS
An outline of the steps:
as §1

Assay [10] deals with T7, FEV (Homo sapiens, UniProt Q99581 1-238).
T7 sequence: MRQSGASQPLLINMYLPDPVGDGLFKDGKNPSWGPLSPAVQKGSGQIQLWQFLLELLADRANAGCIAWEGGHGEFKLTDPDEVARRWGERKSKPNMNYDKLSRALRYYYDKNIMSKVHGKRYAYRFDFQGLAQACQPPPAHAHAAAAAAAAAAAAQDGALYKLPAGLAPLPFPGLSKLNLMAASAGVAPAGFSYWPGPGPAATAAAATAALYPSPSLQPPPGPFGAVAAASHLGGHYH
A digest of the protocol: as §1

The target of assay [11] is ETV5 (Homo sapiens, UniProt P41161 1-510). A digest of the protocol:
as §1

Assay [12] addresses T8, SPIC (Homo sapiens, UniProt Q8N5J4 1-248).
T8 sequence: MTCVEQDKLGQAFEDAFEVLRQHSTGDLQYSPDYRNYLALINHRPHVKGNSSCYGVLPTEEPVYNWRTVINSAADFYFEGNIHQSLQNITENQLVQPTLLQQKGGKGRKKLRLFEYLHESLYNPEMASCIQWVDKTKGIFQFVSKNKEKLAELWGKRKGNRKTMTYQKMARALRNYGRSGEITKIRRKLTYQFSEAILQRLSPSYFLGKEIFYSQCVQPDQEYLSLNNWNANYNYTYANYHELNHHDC
An outline of the steps: as §1

For assay [13], the target named is ETV1 (Homo sapiens, UniProt P50549 1-477). An outline of the steps:
as §1

Assay [14] addresses T9, ERF (Homo sapiens, UniProt P50548 1-548).
T9 sequence: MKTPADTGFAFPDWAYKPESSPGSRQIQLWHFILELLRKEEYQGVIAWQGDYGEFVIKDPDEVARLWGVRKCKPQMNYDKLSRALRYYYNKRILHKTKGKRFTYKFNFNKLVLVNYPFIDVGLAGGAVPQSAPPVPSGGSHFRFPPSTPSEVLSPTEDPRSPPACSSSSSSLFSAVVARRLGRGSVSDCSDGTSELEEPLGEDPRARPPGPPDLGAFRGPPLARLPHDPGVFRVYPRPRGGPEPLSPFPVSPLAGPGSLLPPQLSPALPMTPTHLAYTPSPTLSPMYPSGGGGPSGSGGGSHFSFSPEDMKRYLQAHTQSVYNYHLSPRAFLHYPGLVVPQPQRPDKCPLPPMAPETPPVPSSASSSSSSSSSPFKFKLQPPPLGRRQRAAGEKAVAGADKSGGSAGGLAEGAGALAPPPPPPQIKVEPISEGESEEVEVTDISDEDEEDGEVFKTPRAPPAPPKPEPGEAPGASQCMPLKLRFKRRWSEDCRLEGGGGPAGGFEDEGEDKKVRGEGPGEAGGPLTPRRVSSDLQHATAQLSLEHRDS
An outline of the steps:
as §1

Assay [15] has as its target T10, ETV3L (Homo sapiens, UniProt Q6ZN32 1-361).
T10 sequence: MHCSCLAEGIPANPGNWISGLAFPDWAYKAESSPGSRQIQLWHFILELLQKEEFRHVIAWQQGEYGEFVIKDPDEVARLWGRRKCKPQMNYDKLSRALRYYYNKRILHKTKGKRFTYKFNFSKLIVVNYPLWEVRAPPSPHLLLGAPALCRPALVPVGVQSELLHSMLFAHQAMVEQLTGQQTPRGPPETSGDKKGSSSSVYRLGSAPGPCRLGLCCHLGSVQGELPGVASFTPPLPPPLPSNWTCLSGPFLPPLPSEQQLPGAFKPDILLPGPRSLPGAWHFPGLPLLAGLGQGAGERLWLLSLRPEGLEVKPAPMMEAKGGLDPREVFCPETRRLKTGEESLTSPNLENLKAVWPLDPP
An outline of the steps:
as §1

Assay [16] concerns the target T11, ETS2 (Homo sapiens, UniProt P15036 1-469).
T11 sequence: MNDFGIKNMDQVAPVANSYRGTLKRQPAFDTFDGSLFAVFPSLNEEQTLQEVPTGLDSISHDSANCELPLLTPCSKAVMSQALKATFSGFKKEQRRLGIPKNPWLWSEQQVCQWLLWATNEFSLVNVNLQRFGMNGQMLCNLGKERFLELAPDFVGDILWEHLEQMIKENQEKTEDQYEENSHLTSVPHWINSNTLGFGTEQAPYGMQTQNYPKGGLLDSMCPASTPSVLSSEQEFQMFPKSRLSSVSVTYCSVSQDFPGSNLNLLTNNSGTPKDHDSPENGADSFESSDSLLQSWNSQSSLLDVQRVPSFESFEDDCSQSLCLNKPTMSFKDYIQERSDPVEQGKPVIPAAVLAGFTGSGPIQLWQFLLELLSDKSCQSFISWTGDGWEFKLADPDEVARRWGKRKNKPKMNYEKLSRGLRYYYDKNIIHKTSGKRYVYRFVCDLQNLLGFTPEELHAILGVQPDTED
A digest of the protocol:
as §1

Assay [17] concerns the target T12, ELF5 (Homo sapiens, UniProt Q9UKW6-2 1-255).
T12 sequence: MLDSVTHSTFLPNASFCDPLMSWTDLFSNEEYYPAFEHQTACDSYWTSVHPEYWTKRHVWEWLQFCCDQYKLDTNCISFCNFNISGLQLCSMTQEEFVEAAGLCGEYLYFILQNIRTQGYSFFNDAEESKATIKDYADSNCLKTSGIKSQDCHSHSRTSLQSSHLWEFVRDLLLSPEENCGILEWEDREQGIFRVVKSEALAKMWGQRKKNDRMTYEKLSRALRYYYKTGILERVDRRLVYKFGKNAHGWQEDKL
A digest of the protocol:
as §1

Assay [18] has as its target T13, ETV3 (Homo sapiens, UniProt P41162-2 1-143).
T13 sequence: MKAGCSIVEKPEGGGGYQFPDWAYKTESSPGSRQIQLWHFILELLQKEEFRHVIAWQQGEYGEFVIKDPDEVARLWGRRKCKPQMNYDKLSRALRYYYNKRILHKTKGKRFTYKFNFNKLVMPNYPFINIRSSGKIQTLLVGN
A digest of the protocol:
as §1

For assay [19], the target named is ETV6 (Homo sapiens, UniProt P41212 1-452). A digest of the protocol: as §1
ETV6, sequence (P41212 whole entry): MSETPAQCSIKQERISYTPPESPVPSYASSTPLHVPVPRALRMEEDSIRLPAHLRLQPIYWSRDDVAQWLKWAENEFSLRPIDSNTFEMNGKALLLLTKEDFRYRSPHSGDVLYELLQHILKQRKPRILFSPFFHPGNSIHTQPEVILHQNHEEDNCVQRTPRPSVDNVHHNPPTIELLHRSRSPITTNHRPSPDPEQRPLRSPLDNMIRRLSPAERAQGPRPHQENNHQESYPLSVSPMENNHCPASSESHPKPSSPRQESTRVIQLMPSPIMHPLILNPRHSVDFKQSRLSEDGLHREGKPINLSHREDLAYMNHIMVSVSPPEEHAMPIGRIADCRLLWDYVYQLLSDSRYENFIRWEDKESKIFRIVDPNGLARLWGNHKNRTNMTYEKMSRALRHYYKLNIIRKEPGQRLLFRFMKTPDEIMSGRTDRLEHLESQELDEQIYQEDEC

ELF1, sequence (P32519 whole entry): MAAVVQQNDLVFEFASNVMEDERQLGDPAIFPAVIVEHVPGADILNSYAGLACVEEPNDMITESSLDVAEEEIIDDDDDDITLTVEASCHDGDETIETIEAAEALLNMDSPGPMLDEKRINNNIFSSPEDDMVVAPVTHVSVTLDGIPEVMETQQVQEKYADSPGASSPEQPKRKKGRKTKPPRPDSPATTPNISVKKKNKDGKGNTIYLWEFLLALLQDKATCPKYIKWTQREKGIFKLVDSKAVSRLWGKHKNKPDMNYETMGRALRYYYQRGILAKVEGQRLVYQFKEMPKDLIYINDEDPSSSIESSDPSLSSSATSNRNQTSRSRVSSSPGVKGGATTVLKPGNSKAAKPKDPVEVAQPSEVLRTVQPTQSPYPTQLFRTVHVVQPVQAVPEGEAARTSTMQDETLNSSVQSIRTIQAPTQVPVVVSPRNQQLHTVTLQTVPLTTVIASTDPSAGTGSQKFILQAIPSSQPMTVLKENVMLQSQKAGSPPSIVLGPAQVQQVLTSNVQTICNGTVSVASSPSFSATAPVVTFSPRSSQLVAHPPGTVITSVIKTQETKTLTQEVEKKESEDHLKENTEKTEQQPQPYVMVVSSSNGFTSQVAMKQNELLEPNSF
SPIB, sequence (Q01892 whole entry): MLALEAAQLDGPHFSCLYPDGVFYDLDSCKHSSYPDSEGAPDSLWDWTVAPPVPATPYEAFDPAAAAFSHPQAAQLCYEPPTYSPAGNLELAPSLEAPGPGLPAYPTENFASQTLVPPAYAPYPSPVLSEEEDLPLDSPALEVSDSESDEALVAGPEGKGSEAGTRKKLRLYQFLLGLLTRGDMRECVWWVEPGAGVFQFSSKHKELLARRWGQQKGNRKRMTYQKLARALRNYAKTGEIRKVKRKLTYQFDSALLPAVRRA
ETV1, sequence (P50549 whole entry): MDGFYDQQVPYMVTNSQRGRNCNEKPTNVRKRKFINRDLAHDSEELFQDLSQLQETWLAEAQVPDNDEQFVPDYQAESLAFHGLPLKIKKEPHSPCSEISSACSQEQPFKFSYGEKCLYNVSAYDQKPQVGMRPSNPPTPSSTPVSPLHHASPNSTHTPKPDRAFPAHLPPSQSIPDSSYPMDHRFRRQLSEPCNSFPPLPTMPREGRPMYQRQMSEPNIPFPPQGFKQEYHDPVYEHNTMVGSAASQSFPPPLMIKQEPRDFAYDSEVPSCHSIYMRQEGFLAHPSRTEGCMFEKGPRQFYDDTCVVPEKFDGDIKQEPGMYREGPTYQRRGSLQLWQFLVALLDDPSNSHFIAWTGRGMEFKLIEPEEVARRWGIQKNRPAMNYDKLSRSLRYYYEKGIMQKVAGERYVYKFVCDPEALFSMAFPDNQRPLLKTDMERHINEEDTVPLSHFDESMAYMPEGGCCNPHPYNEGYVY
ETV5, sequence (P41161 whole entry): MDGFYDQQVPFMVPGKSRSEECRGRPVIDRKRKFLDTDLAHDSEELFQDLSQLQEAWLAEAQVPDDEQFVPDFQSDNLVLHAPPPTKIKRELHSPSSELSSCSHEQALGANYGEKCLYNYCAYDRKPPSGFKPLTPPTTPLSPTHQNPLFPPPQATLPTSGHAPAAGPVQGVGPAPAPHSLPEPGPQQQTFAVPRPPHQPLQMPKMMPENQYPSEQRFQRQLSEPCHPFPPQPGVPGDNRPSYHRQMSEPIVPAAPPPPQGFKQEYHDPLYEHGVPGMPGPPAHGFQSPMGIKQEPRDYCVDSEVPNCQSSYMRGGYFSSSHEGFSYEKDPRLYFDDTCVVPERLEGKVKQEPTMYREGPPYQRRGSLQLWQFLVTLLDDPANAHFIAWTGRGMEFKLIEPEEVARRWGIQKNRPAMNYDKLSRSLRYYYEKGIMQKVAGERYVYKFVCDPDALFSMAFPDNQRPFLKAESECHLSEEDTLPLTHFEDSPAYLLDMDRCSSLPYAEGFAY

For the sequence AGTGGT, the binding signal is 1.04 fold enrichment (6-mer frequency, TF over GST control) in [1]; 1.03 fold enrichment (6-mer frequency, TF over GST control) in assay [2]; 1.09 fold enrichment (6-mer frequency, TF over GST control) in [3]; 1.06 fold enrichment (6-mer frequency, TF over GST control) in [4]; 1.06 fold enrichment (6-mer frequency, TF over GST control) in assay [5]; 1.11 fold enrichment (6-mer frequency, TF over GST control) in assay [6]. In addition, the binding signal was 1.42 fold enrichment (6-mer frequency, TF over GST control) in assay [7]; 1.22 fold enrichment (6-mer frequency, TF over GST control) in [8]; 1.15 fold enrichment (6-mer frequency, TF over GST control) in [9]; 1.02 fold enrichment (6-mer frequency, TF over GST control) in [10]; 1.14 fold enrichment (6-mer frequency, TF over GST control) in assay [11]; 1.22 fold enrichment (6-mer frequency, TF over GST control) in assay [12]. For the same sequence, the binding signal in assay [13] is 1.02 fold enrichment (6-mer frequency, TF over GST control); in [14], 1.14 fold enrichment (6-mer frequency, TF over GST control); in [15] it was 1.06 fold enrichment (6-mer frequency, TF over GST control); in assay [16], 1.12 fold enrichment (6-mer frequency, TF over GST control); in assay [17], 1.14 fold enrichment (6-mer frequency, TF over GST control); in assay [18] it was 1.09 fold enrichment (6-mer frequency, TF over GST control). Besides, the binding signal in [19] is 1.11 fold enrichment (6-mer frequency, TF over GST control).
